Experimental data from PubChem BioAssay (NCATS).
Results filed as inconclusive are left out. The source made the active and inactive calls. The call rests on the fitted dose curve; in most records, active means well fitted inhibition curve with a large enough effect; inconclusive means small, poorly fitted or top-dose-only effect; inactive means flat fitted curve, though single readings scatter.

How the values were obtained:
Experiment in all cases: qHTS profiling for inhibitors of Plasmodium falciparum proliferation (AID 504749); further: nearly all actives have a fitted effect of over 60% in size
Details in all cases: P. falciparum in erythrocytes, SYBR Green DNA, 72 h; series mostly up to 28.7 µM
CP256 = system: CP256
Summary of the method: (§1)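 Infected RBCs, 0.3% parasitemia/2.5% Hct final; cpd 72 h, 37 C, 5% CO2; lysis buffer with saponin/triton/SYBR Green I, o/n RT dark; FI 485/535; norm. to artemisinin (0.29 uM) and DMSO.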

CP260 = system: CP260
Summary of the method: as §1

CP262 = system: CP262
Summary of the method: as §1

CP265 = system: CP265
Summary of the method: as §1

CP268 = system: CP268
Summary of the method: as §1

CP269 = system: CP269
Summary of the method: as §1

CP286 = system: CP286
Summary of the method: as §1

CP291 = system: CP291
Summary of the method: as §1

CP297 = system: CP297
Summary of the method: as §1

CP266 = system: CP266
Summary of the method: as §1

Measured: Potency
Potency means the concentration at half of the fitted maximal effect.

CO[C@H]1C[C@@H]2CC[C@@H](C)[C@@](O)(O2)C(=O)C(=O)N2CCCC[C@H]2C(=O)O[C@H]([C@H](C)C[C@@H]2CC[C@@H](OC(=O)C(C)(CO)CO)[C@H](OC)C2)CC(=O)[C@H](C)/C=C(\C)[C@@H](O)[C@@H](OC)C(=O)[C@H](C)C[C@H](C)/C=C/C=C/C=C/1C
inactive: CP256 | CP260 | CP262 | CP265 | CP268 | CP269 | CP286 | CP291 | CP297

O=C(O)CC/C=C\CC[C@@H]1[C@@H](N2CCCCC2)[C@@H](O)C[C@@H]1OCc1ccc(-c2ccccc2)cc1
inactive: CP256 | CP260 | CP262 | CP265 | CP268 | CP269 | CP286 | CP291 | CP297

CCCCO
inactive: CP256 | CP260 | CP262 | CP265 | CP268 | CP269 | CP286 | CP291 | CP297

OCCCNc1ccccc1
inactive: CP256 | CP260 | CP262 | CP265 | CP268 | CP269 | CP286 | CP291 | CP297

COc1ccc2nc(NC(=O)Nc3ccccc3)sc2c1
inactive: CP256 | CP260 | CP262 | CP265 | CP266 | CP268 | CP286 | CP297

Cc1ccc(S(=O)(=O)O)cc1C
inactive: CP256 | CP260 | CP262 | CP265 | CP268 | CP269 | CP286 | CP291 | CP297

CC(C)(Oc1ccc(C2CCCc3ccccc32)cc1)C(=O)O (centres undefined)
inactive: CP256 | CP260 | CP262 | CP265 | CP268 | CP269 | CP286 | CP291 | CP297

CC(O)CN(C)C (centres undefined)
inactive: CP256 | CP260 | CP262 | CP265 | CP268 | CP269 | CP286 | CP291 | CP297

CCC(O)c1ccccc1 (centres undefined)
inactive: CP256 | CP260 | CP262 | CP265 | CP268 | CP269 | CP286 | CP291 | CP297

NC(=O)Oc1ccc(Cc2ccccc2)cc1
inactive: CP256 | CP260 | CP262 | CP265 | CP266 | CP268 | CP269 | CP286 | CP297

CCCCCCOC(=O)c1cccnc1
inactive: CP256 | CP260 | CP262 | CP265 | CP268 | CP269 | CP286 | CP291 | CP297

c1ccc2c(c1)Sc1ccccc1N2CCN1CCCC1
inactive: CP262
active: CP256 10 µM | CP260 7.94 µM | CP265 11.2 µM | CP268 9.53 µM | CP269 15.1 µM | CP286 10 µM | CP291 13.5 µM | CP297 12 µM

NC(=S)N=Nc1ccc(NN=C(N)N)cc1
active: CP256 1.58 µM | CP260 7.94 µM | CP262 6.01 µM | CP265 12.6 µM | CP268 9.53 µM | CP269 6.75 µM | CP286 4.47 µM | CP291 8.49 µM | CP297 9.53 µM

N=C(N)c1ccc(/C=C/c2ccc(C(=N)N)cc2O)cc1
active: CP256 0.447 µM | CP260 11.2 µM | CP262 1.35 µM | CP265 11.2 µM | CP268 9.53 µM | CP269 6.75 µM | CP286 4.47 µM | CP291 6.75 µM | CP297 5.36 µM

Oc1ccc(Cl)c2c1CCC2
inactive: CP256 | CP260 | CP262 | CP265 | CP268 | CP269 | CP286 | CP291

S=C=Nc1ccc(N=C=S)cc1
inactive: CP256 | CP260 | CP262 | CP265 | CP268 | CP269 | CP286 | CP291 | CP297

Cc1cccc(C)c1NC(=O)NC1=CCCN1C
inactive: CP256 | CP260 | CP262 | CP265 | CP268 | CP269 | CP286 | CP291 | CP297

CN1C(C(=O)Nc2ccccn2)C(=O)c2sc(Cl)cc2S1(=O)=O (centres undefined)
inactive: CP256 | CP260 | CP262 | CP265 | CP266 | CP268 | CP269 | CP286 | CP297

FC(F)(F)COCC(F)(F)F
inactive: CP256 | CP260 | CP262 | CP265 | CP268 | CP269 | CP286 | CP291 | CP297

CC(=O)Oc1cccc(C(=O)O)c1OC(C)=O
inactive: CP256 | CP260 | CP262 | CP265 | CP266 | CP268 | CP269 | CP286 | CP291 | CP297

COc1ccc(C(=O)CCC(=O)O)c2ccccc12
inactive: CP256 | CP260 | CP262 | CP265 | CP268 | CP269 | CP286 | CP291 | CP297

CN(C)CCCSc1ccccc1NC(=O)/C=C/c1ccccc1
inactive: CP256 | CP260 | CP262 | CP265 | CP266 | CP269 | CP286 | CP291

[O]=[Bi][O][Bi]=[O]
inactive: CP256 | CP260 | CP262 | CP265 | CP268 | CP269 | CP286 | CP291 | CP297

O=P(O)(O)OC[C@H](O)CO
inactive: CP256 | CP260 | CP262 | CP265 | CP268 | CP269 | CP286 | CP291 | CP297

O=C1[O][Bi][O]c2ccccc21
inactive: CP256 | CP260 | CP262 | CP265 | CP268 | CP269 | CP286 | CP291 | CP297

OCC(O)CO
inactive: CP256 | CP260 | CP265 | CP266 | CP268 | CP269 | CP286 | CP291 | CP297

CSc1nc2cc(Oc3cccc(Cl)c3Cl)c(Cl)cc2[nH]1
active: CP256 1.78 µM | CP260 7.94 µM | CP265 2 µM | CP269 12 µM | CP286 10 µM | CP291 8.49 µM | CP297 12 µM
inactive: CP262

CCCCC[C@H](O)/C=C/[C@@H]1[C@H]2C/C(=C/CCCC(=O)O)O[C@H]2C[C@H]1O
inactive: CP256 | CP262 | CP265 | CP266 | CP268 | CP269 | CP286 | CP291 | CP297

CCCCC(CC)CCC(CC(C)C)OS(=O)(=O)O (centres undefined)
inactive: CP256 | CP262 | CP265 | CP266 | CP268 | CP269 | CP286 | CP291 | CP297

C(=C\c1ccncc1)/c1ccccc1
inactive: CP256 | CP260 | CP265 | CP266 | CP268 | CP269 | CP286 | CP297

COc1cc(NCCCC(C)N)c2ncccc2c1 (centres undefined)
active: CP256 4.47 µM | CP260 8.91 µM | CP262 6.75 µM | CP265 8.91 µM | CP268 6.75 µM | CP269 7.57 µM | CP286 1.41 µM | CP297 8.49 µM
